Measurements from PubChem BioAssay.
Active and inactive are the calls of the source. Unless noted, how the calls were made is not given here.

Experiments:
[1] = resazurin metabolic signal in HepG2 cells – cell-based, resazurin fluorescence, 24 h, PK04 Diversity Set, profiling panel (AID 1172); settings: HepG2 viability, higher = more signal; further: test concentration not given here
[2] = budding yeast growth changes without added modifier – OD600, strain BY4716, 24 h, basal condition, primary screen (AID 1173); settings: S. cerevisiae BY4716 growth, OD600, 24 h; higher = more signal, called active from +8 up or from −8 down
[3] = viability profiling in MM1S myeloma cells – cell-based, resazurin fluorescence, basal, 24 h, PK04 Diversity Set, profiling panel (AID 1174); settings: higher = more signal, called active from +8 up or from −8 down;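 further: MM1S multiple myeloma cell line; test concentration not given here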
[4] = target: Dihydroorotate dehydrogenase (quinone), mitochondrial (Plasmodium falciparum (isolate 3D7)) (UniProt Q08210); test: inhibition of P. falciparum DHODH – biochemical, C-terminal His tag, absorbance 600 nm, primary screen (AID 1175); settings: PfDHODH enzyme, DCIP absorbance 600 nm; higher = more signal, called active from +8 up or from −8 down;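 further: recombinant parasite enzyme with a five histidine tag at its C terminus; test concentration not given here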
Sequence of Dihydroorotate dehydrogenase (quinone), mitochondrial (Plasmodium falciparum (isolate 3D7)) (Q08210 whole entry, looked up): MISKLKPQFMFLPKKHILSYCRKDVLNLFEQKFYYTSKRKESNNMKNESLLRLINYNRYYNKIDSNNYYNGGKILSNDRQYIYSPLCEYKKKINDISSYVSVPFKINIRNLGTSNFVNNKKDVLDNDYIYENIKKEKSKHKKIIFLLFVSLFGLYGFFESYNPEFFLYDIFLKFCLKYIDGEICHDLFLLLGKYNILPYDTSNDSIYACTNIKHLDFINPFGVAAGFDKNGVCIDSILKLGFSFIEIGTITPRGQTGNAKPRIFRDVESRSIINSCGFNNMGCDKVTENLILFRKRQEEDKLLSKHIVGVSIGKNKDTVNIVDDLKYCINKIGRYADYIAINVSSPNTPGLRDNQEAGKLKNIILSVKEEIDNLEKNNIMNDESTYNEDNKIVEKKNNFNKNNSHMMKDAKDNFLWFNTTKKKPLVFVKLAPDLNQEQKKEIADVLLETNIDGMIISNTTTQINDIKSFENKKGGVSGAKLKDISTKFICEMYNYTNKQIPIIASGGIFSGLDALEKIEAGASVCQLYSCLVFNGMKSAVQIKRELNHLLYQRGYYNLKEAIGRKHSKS

[5] = inhibition of PAO1 biofilm formation – strain PAO1, LB-PBS medium, absorbance 600 nm, primary screen (AID 1176); further: test concentration not given here; settings: P. aeruginosa PAO1 growth/biofilm, A600, 12 h; higher = more signal
[6] = growth modulation of vineyard yeast isolate – strain RM11-1a, OD600, basal, 24 h, primary screen (AID 1177);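 further: cultures grown under basal conditions with no added stressor; test concentration not given here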; settings: S. cerevisiae RM11-1a growth, OD600, 24 h; higher = more signal, called active from +8 up or from −8 down
[7] = growth of efflux-deficient E. coli DRC39 – strain DRC39, OD650, 24 h, E. coli filamentation inducers, primary screen (AID 1178);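 further: growth measured as culture turbidity by optical density at 650 nm; test concentration not given here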; settings: E. coli DRC39 acrAB, higher = more signal, called active from +8 up or from −8 down
[8] = growth of efflux-deficient E. coli DRC39 – strain DRC39, OD650, 48 h, E. coli filamentation inducers, primary screen (AID 1179);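 further: screen aims at cell division blockers that make cells filament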; settings: E. coli DRC39 delta-acrAB growth, higher = more signal, called active from +8 up or from −8 down
[9] = viability profiling in RPMI8226 myeloma cells – cell-based, resazurin fluorescence, basal, 24 h, PK04 Diversity Set, profiling panel (AID 1180); settings: higher = more signal;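 further: RPMI8826 multiple myeloma cell line at 5000 cells per well; test concentration not given here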
[10] = target: E3 ubiquitin-protein ligase XIAP (Homo sapiens) (UniProt P98170); test: small molecules binding XIAP protein – biophysical, small-molecule microarray, fluorescence 635 nm, primary screen (AID 1181); settings: higher = more signal;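 further: score merges 667 nm emission and signal to noise over triplicate slides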
Sequence of E3 ubiquitin-protein ligase XIAP (Homo sapiens) (P98170 whole entry, looked up): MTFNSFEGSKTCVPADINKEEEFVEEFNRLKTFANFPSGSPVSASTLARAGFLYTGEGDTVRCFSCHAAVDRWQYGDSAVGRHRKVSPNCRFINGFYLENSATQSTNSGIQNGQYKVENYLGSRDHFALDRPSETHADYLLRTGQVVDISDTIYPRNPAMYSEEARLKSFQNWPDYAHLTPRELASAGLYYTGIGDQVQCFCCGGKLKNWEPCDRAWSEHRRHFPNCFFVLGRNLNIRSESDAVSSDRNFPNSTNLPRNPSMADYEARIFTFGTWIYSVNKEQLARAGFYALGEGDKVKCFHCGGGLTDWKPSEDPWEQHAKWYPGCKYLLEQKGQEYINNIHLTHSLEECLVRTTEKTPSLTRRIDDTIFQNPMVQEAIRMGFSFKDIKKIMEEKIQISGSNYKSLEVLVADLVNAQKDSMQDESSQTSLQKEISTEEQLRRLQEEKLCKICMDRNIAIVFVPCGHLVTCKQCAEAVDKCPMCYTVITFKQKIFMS

SMILES	z-score [1]	z-score [2]	z-score [3]	composite z-score [4]	z-score [5]	z-score [6]	z-score [7]	z-score [8]	z-score [9]	composite z-score [10]
C=CCC(OC(C)=O)[C@@H]1[C@@H](N(Cc2cccc3ccccc23)C(=O)Cc2ccc(F)cc2)c2cc(OCCCO)ccc2N1C(=O)c1ccc(-c2ccccc2)cc1 (stereo not given in full)	-0.271	0.388 (inactive)	-0.0279 (inactive)	0.366 (inactive)	0.231 (inactive)	-0.163 (inactive)	-0.386 (inactive)	-0.0169 (inactive)	0.336	0.0623
CN(C)C(=O)[C@@]1(Cc2ccccc2)COC(c2ccc(OCCCO)cc2)=N1	-0.272	-3.27 (inactive)	-0.403 (inactive)	0.263 (inactive)	-0.841 (inactive)	0.536 (inactive)	0.704 (inactive)	1.19 (inactive)	0.449	0.521
COc1ccc([Si](C)(C)[C@@H]2[C@@H](CC(=O)N3Cc4ccccc4C[C@H]3CO)O[C@]3(C(=O)N(Cc4ccc(N5CCC5=O)cc4)c4ccccc43)[C@H]2C)cc1	0.353	0.457 (inactive)	-0.736 (inactive)	-3 (inactive)	1.45 (inactive)	2.01 (inactive)	0.7 (inactive)	0.613 (inactive)	-0.536	0.177
CCCCCCCCCCC(O)C1C=CC2C(=O)N(C)C(=O)C2N1Nc1cc(OC)c(OC)c(OC)c1 (stereo not given)	-2.36	-1.36 (inactive)	-3.17 (inactive)	-1.3 (inactive)	0.971 (inactive)	0.439 (inactive)	-0.875 (inactive)	-1.12 (inactive)	-3.54	-0.182
Cc1ccccc1C(O)C1C=CC2C(=O)NC(=O)C2N1Nc1ccc(Cl)cc1Cl (stereo not given)	-2.17	-9.05 (active)	-1.03 (inactive)	0.107 (inactive)	1.15 (inactive)	0.251 (inactive)	-0.511 (inactive)	-0.963 (inactive)	-1.25	2.02
O=C(NCCN1CCOCC1)[C@@H]1c2ccccc2C(=O)N(Cc2ccccc2)[C@H]1c1ccc(CO)cc1	1.15	0.476 (inactive)	0.802 (inactive)	-0.547 (inactive)	-0.838 (inactive)	0.496 (inactive)	0.0077 (inactive)	0.76 (inactive)	0.822	-0.0228
COCCCNC(=O)[C@@]1(c2ccc([N+](=O)[O-])cc2)CC(=O)N(C(C)C)[C@@H]1c1ccc(CO)cc1	0.145	-0.569 (inactive)	0.879 (inactive)	-0.499 (inactive)	0.0561 (inactive)	-0.203 (inactive)	0.0472 (inactive)	-0.0495 (inactive)	1.24	0.0223
CN(C)CCCNC(=O)[C@@H]1c2ccccc2C(=O)N(C2CCCCC2)[C@H]1c1ccc(CO)cc1	0.848	-0.737 (inactive)	0.749 (inactive)	-0.151 (inactive)	0.0714 (inactive)	0.409 (inactive)	-0.101 (inactive)	0.515 (inactive)	0.988	-0.157
COc1ccc([Si](C)(C)[C@H]2[C@H](CCO)O[C@@]3(C(=O)N(Cc4ccccc4)c4ccc(N5CCOC5=O)cc43)[C@@H]2C)cc1	-1.27	1.12 (inactive)	-3.35 (inactive)	0.0738 (inactive)	2.41 (inactive)	4.25 (inactive)	0.895 (inactive)	0.0981 (inactive)	-2.64	-0.135
CCOC(=O)C1=CCN(S(=O)(=O)c2ccc(C)cc2)C1c1ccccc1 (stereo not given)	-0.17	0.218 (inactive)	-0.612 (inactive)	-0.551 (inactive)	0.449 (inactive)	0.58 (inactive)	-0.564 (inactive)	-0.359 (inactive)	-1.01	-0.0957
COC(=O)[C@@]1(Cc2ccc(F)cc2)[C@H]2c3cc(C(=O)N4CCCC4)n(CC4CC4)c3C[C@H]2CN1C(=O)c1ccccc1	-1.57	-0.443 (inactive)	-1.65 (inactive)	-0.559 (inactive)	0.495 (inactive)	0.056 (inactive)	-0.688 (inactive)	-0.64 (inactive)	-2.11	0.705
O=C1C2C=CC(C(O)c3cc(C(F)(F)F)cc(C(F)(F)F)c3)N(Nc3ccccc3F)C2C(=O)N1c1ccccc1 (stereo not given)	-2.18	-1.47 (inactive)	-1.09 (inactive)	-0.232 (inactive)	1.11 (inactive)	0.332 (inactive)	-2.31 (inactive)	-0.711 (inactive)	-3.04	0.0264
CC1(C)C(=O)C(c2ccccc2)=C2CN3C(=O)N(CCc4ccccc4)C(=O)C3(Cc3ccc(F)cc3)C=C21 (stereo not given)	-1.03	0.664 (inactive)	-2.18 (inactive)	-0.533 (inactive)	0.563 (inactive)	1.11 (inactive)	-0.687 (inactive)	-1.01 (inactive)	-0.968	-0.198
CC(C)C[C@@H]1NC(=O)[C@@]23C(=O)N[C@@H](Cc4ccccc4)C2[C@H](C)[C@@]2(C)O[C@H]2C3/C=C/C/C=C\CNC(=O)[C@@H](C)NC1=O (stereo not given in full)	0.833	-0.68 (inactive)	1.33 (inactive)	-0.401 (inactive)	-0.131 (inactive)	-1.08 (inactive)	1.65 (inactive)	0.209 (inactive)	1.01	-0.116
Cc1c(NC(=O)/C(C#N)=C/c2ccccc2Cl)c(=O)n(-c2ccccc2)n1C	0.294	-1.08 (inactive)	0.242 (inactive)	-1.73 (inactive)	0.543 (inactive)	-0.688 (inactive)	1.17 (inactive)	1.36 (inactive)	0.0753	0.197
C=CCC(OC(C)=O)[C@@H]1[C@@H](N(Cc2ccc(-c3ccccc3)cc2)C(=O)Cc2ccc(F)cc2)c2cc(OCCCO)ccc2N1C(=O)Cc1ccc2ccccc2c1 (stereo not given in full)	0.487	-0.0838 (inactive)	0.821 (inactive)	0.252 (inactive)	0.113 (inactive)	-0.177 (inactive)	0.531 (inactive)	0.575 (inactive)	0.486	-0.455
CC(C)C(=C=CC[C@@H](O)c1cccc(OCCO)c1)C[C@@H](O)c1ccccn1	0.828	-1.02 (inactive)	0.642 (inactive)	-6.55 (inactive)	-0.0342 (inactive)	0.488 (inactive)	0.267 (inactive)	-0.158 (inactive)	0.463	0.127
CS(=O)(=O)CCOC(=O)C1=CC(CCCO)=CC(C2CC2)N(Cc2cccc(OC(F)(F)F)c2)C=C1C(=O)OCCS(C)(=O)=O (stereo not given)	0.0407	-2.55 (inactive)	0.0932 (inactive)	-0.0527 (inactive)	0.342 (inactive)	0.416 (inactive)	0.9 (inactive)	0.241 (inactive)	0.329	0.0363
Nc1cc(Br)ccc1C(=O)O	0.615	-0.811 (inactive)	1.11 (inactive)	-0.627 (inactive)	-0.612 (inactive)	-0.127 (inactive)	0.37 (inactive)	-0.138 (inactive)	1.29	0.0837
CCCCCCCCCCC(O)C1C=CC2C(=O)N(c3ccccc3)C(=O)C2N1Nc1ccccc1F (stereo not given)	0.0366	0.864 (inactive)	-0.361 (inactive)	0.742 (inactive)	0.819 (inactive)	0.719 (inactive)	-0.717 (inactive)	0.555 (inactive)	-0.335	0.174
COc1ccc(C#Cc2ccc3c(c2)[C@]2(C(=O)N3)[C@H](C(=O)N3CCCCCCC3)[C@H]3C(=O)O[C@H](c4ccccc4)[C@H](c4ccccc4)N3[C@@H]2c2ccc(O)cc2)cc1	0.629	0.299 (inactive)	0.697 (inactive)	-8.52 (active)	1.19 (inactive)	0.136 (inactive)	-0.45 (inactive)	-0.601 (inactive)	0.428	-0.0149
C=CCNC(=O)[C@@H]1[C@H]2C(=O)O[C@H](c3ccccc3)[C@H](c3ccccc3)N2[C@H](c2ccc(O)cc2)[C@@]12C(=O)N(C(=O)OCCOC)c1ccc(C#CCCO)cc12	0.02	-0.363 (inactive)	-1.12 (inactive)	-0.855 (inactive)	0.249 (inactive)	0.782 (inactive)	0.37 (inactive)	0.479 (inactive)	-0.299	-0.0749
COCCOC(=O)N1C(=O)[C@@]2(c3ccccc31)[C@H](c1ccc(OCCO)cc1)N1[C@H](c3ccccc3)[C@H](c3ccccc3)OC(=O)[C@H]1[C@@H]2C(=O)N1CCCCCCC1	1.11	0.492 (inactive)	0.441 (inactive)	0.132 (inactive)	1.84 (inactive)	2 (inactive)	-0.965 (inactive)	-0.618 (inactive)	1.04	2.64
O=C1C2C=CC(C(O)c3ccc4c(c3)OCO4)N(Nc3ccccc3)C2C(=O)N1c1ccccc1 (stereo not given)	-0.0551	0.939 (inactive)	-0.793 (inactive)	0.0433 (inactive)	0.338 (inactive)	0.581 (inactive)	-0.0005 (inactive)	-0.387 (inactive)	-0.827	-0.0524
